In the OligoGym collection one finds sensor-assay potency score (higher = more potent) data, which are given here for 40 sequences.
Note: reference of the scale not given here.

One test concerns the target UTS2D. In words: pooled miR-30 sensor sort-seq; sequence = guide strand. As to conditions: shRNA.
Regarding TTGTATATTTTTTATCTGGAAA, the sensor-assay potency score (higher = more potent) is -1.16.

As for TCTTTTAGCTTTTCCAGCTGGT, the sensor-assay potency score (higher = more potent) was determined as 0.0536.

TTAGGAGTCCAAAGCAAACAGT registered a sensor-assay potency score (higher = more potent) of -1.23.

Consider TAGGAGTCCAAAGCAAACAGTG, for which the sensor-assay potency score (higher = more potent) is -0.558.

TAAGATATGGTCGTCCATGCAC registered a sensor-assay potency score (higher = more potent) of -0.532.

The target of a further test is UXS1. The description is as above. As to conditions: shRNA.
Sequence TATACATGTAGTTTGGAGGGGA showed a sensor-assay potency score (higher = more potent) of 0.245.

TTTTAGTTCACCATTTTCCTGG had a sensor-assay potency score (higher = more potent) of 0.218.

For TAGATCGCTGACGTACTGGAAC, the sensor-assay potency score (higher = more potent) was -0.778.

Consider TTAACTGAGCAAATTCTAGGAT, for which the sensor-assay potency score (higher = more potent) was 0.0899.

TTAGTGGTTCAACCATCTCTTC came in with a sensor-assay potency score (higher = more potent) of -1.31.

As for TAACTGAGCAAATTCTAGGATT, the sensor-assay potency score (higher = more potent) was -0.862.

Consider TTCAACCATCTCTTCAATCTTG, for which the sensor-assay potency score (higher = more potent) is -0.0638.

Sequence TAATTAACTGAGCAAATTCTAG had a sensor-assay potency score (higher = more potent) of -1.25.

The sequence TAGGATTGTGTGTTCTTCTGGG had a sensor-assay potency score (higher = more potent) of 0.906.

TTGTCTGAGACCCGGATCCGTA: the sensor-assay potency score (higher = more potent) was -1.19.

Regarding TTTGTTTAAACCTTCCTCCAGC, the sensor-assay potency score (higher = more potent) is -0.24.

The sequence TATCTGGTCAACCTCGATGTAG gave a sensor-assay potency score (higher = more potent) of -1.33.

A further test has as its target VAMP1. The test is described as above. As to conditions: shRNA.
Sequence TTGACTGCAAAGTCCCAGGGTT returned a sensor-assay potency score (higher = more potent) of 0.215.

ATAACTACCACGATGATGGCAC yielded a sensor-assay potency score (higher = more potent) of 0.289.

In the case of TATGATGTCCACCACCTCCTCC, the sensor-assay potency score (higher = more potent) is -0.679.

In the case of TAGTCGTCTGTTACTGGTCATG, the sensor-assay potency score (higher = more potent) is -1.49.

In the case of ATGATCATCATCTTGCAGTTTT, the sensor-assay potency score (higher = more potent) was -0.861.

As to TTACTGGTCATGTTAGGAGGAG, the sensor-assay potency score (higher = more potent) was -0.535.

As for TGCTGTAGTCGTCTGTTACTGG, the sensor-assay potency score (higher = more potent) is -0.0703.

Sequence AGCATGATCATCATCTTGCAGT displayed a sensor-assay potency score (higher = more potent) of -1.92.

Sequence TAGCTTGGCAGCACTGCTCTCA displayed a sensor-assay potency score (higher = more potent) of -0.655.

In turn, TTTAGCTTGGCAGCACTGCTCT gave a sensor-assay potency score (higher = more potent) of -0.465.

Consider TTTGGTGGAAGTACAACTGTTG, for which the sensor-assay potency score (higher = more potent) was determined as 0.106.

Turning to TTTTGTTGCACATTTGCTCATG, the sensor-assay potency score (higher = more potent) was -0.374.

The target of the next test is VAMP8. The test is described as above. As to conditions: shRNA.
AAGGACAATCATCTTCACGTTC: the sensor-assay potency score (higher = more potent) was -0.269.

Consider TTTTCGAGCCACCTTCTGCGAT, for which the sensor-assay potency score (higher = more potent) was -1.17.

Take ATGTCGTCTTGAAGTGCTCAGA: the sensor-assay potency score (higher = more potent) is -1.56.

TCTTCCACCAGAATTTTCGAGC yielded a sensor-assay potency score (higher = more potent) of -0.564.

Sequence AGATCCTCTGTCTTGTTGCGGA displayed a sensor-assay potency score (higher = more potent) of -1.4.

In turn, TTTCGAGCCACCTTCTGCGATG had a sensor-assay potency score (higher = more potent) of -0.89.

Consider ATCATCTTCACGTTCTTCCACC, for which the sensor-assay potency score (higher = more potent) was -0.825.

ATCTTCACGTTCTTCCACCAGA returned a sensor-assay potency score (higher = more potent) of -1.17.

The sequence TAATATTCTTAACTCCCTCCAC yielded a sensor-assay potency score (higher = more potent) of 0.103.

TTTGCAGGTTCCGCACACGATC displayed a sensor-assay potency score (higher = more potent) of -1.07.

Turning to ATGATAAAAACAATCACGCAGA, the sensor-assay potency score (higher = more potent) is -0.843.
